Results filed as inconclusive are left out. A call without a number means that no potency is given here. Calls of active or inactive are those of the source. Unless noted, the call rests on the fitted dose curve; in most records, active means well fitted curve in the direction sought with a large enough effect in the repeat runs; inconclusive means weak or mixed curves; inactive means no such curve, though single readings can be large; an effect the other way counts as inactive or inconclusive.
Legend:
[1] = qHTS assay for small molecules that induce genotoxicity in human embryonic kidney cells expressing luciferase-tagged ATAD5 (AID 651632); further: nearly all actives have a fitted effect of over 15% in size
Outline: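 Test compounds were delivered by pin tool onto HEK293T reporter cells (2,000/well) expressing ATAD5 fused to luciferase. After 16 hr at 37C, 5% CO2, Amplite was added for 30 min at room temperature and luminescence was measured.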

[2] = qHTS assay for small molecule agonists of the p53 signaling pathway - cell viability (AID 651633; calls by dose curve;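 further: p53RE-bla HCT reporter cells with a stable beta-lactamase p53 reporter; series mostly up to about 83 µM; nearly all actives have a fitted effect of over 30% in size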)
Outline: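 p53RE-bla cells, seeded at 4,000 per well and rested 5 h at 37 C/5% CO2, received compounds in DMSO for 16 h at 37 C. CellTiter-Glo was then added, and luminescence was read after 30 min at room temperature to gauge cytotoxicity.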

[3] = qHTS assay for small molecules that induce genotoxicity in human embryonic kidney cells expressing luciferase-tagged ATAD5 - cell viability (AID 651634; calls by dose curve; further: nearly all actives have a fitted effect of over 25% in size)
Outline: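 Quantitative high-throughput format. HEK293T cells expressing ATAD5 fused to luciferase were plated at 2,000 cells/well and treated 15.5 hr with compound versus DMSO. Viability was determined by fluorescent live-cell protease substrate, 30 min at 37C.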

[4] = qHTS assay for small molecule disruptors of the mitochondrial membrane potential - cell viability (AID 720634; calls by dose curve;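 further: human HepG2 liver cancer cells; series mostly up to about 83 µM; nearly all actives have a fitted effect of over 20% in size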)
Outline: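 Same-well counter-screen: following the MMP dye addition, CellTiter-Glo was added to 1 hr compound-treated HepG2 cells and luminescence read after 30 min at room temperature.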

[5] = qHTS assay for small molecule disruptors of the mitochondrial membrane potential (AID 720635)
Outline: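 HepG2 cells (2,000/well) attached overnight at 37C, then took compound for 1 hr at 37C, 5% CO2. Mito-MPS dye was added for 30 min; fluorescence was read at 490/535 nm (monomers) and 540/590 nm (aggregates).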

[6] = qHTS assay to test for compound auto fluorescence at 590 nm (red) in HepG2 cells (AID 720674)
Outline: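 Rose Bengal sodium served as the red fluorophore standard. HepG2 monolayers (overnight attachment, MEM with 10% FBS) were exposed to test compounds for 1 hr at 37 C and read at Ex 540/Em 590 nm.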

[7] = qHTS assay to test for compound auto fluorescence at 535 nm (green) in HepG2 cells (AID 720675)
[8] = qHTS assay to test for compound auto fluorescence at 460 nm (blue) in HEK293 cells (AID 720678)
Outline: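 After cell attachment (4-5 hr, 37C), compounds were pinned onto HEK293 monolayers in 10% dialyzed FBS medium. The blue channel (405/460 nm) was read following overnight culture. Equivalency was calculated against triamterene.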

[9] = qHTS assay to test for compound auto fluorescence at 590 nm (red) in HEK293 cells (AID 720679)
Outline: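 Plates of HEK293 cells (10% dialyzed FBS) are treated with 23 nL compound or DMSO vehicle after a 4-5 hr attachment period, incubated overnight at 37C, and read for red fluorescence at 540/590nm.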

[10] = qHTS assay to test for compound auto fluorescence at 535 nm (green) in HEK293 cells (AID 720680)
[11] = qHTS assay to test for compound auto fluorescence at 460 nm (blue) in HEK293 cell free culture (AID 720681)
Outline: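 Test compounds were pinned into cell-free culture medium (DMEM with 10% FBS) and fluorescence was read directly at Ex/Em 405/460 nm. Signals were expressed as fluorescence equivalents of triamterene, with DMSO vehicle as control.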

[12] = qHTS assay to test for compound auto fluorescence at 535 nm (green) in HEK293 cell free culture (AID 720682)
Outline: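 Green-channel intensity (Ex/Em 485/535 nm) was recorded from compound-treated wells containing only DMEM with 10% FBS. Fluorescein provided the equivalency standard.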

[13] = qHTS assay to test for compound auto fluorescence at 590 nm (red) in HEK293 cell free culture (AID 720683)
Outline: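 Tox21 10K library compounds were pinned into cell-free DMEM with 10% FBS and fluorescence was read at excitation 540 nm. Activity is expressed as Rose Bengal sodium equivalency.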

[14] = qHTS assay to test for compound auto fluorescence at 590 nm (red) in HepG2 cell free culture (AID 720684)
Outline: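 Ex 540 / Em 590 nm read of compound in cell-free MEM (10% FBS). Rose Bengal sodium reference.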

[15] = qHTS assay to test for compound auto fluorescence at 460 nm (blue) in HepG2 cell free culture (AID 720685)
Outline: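 Cell-free plates of MEM plus 10% FBS received 23 nL compound or DMSO vehicle; blue-channel (405/460 nm) intensity scored against triamterene as reference fluorophore.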

[16] = qHTS assay to test for compound auto fluorescence at 535 nm (green) in HepG2 cell free culture (AID 720686)
[17] = qHTS assay to test for compound auto fluorescence at 460 nm (blue) in HepG2 cells (AID 720687)
Outline: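 Cells (2,000/well in MEM with 10% FBS) attached overnight at 37 C, then were exposed to compound or DMSO for 1 hr at 37 C, 5% CO2. Fluorescence read at Ex/Em 405/460 nm, expressed as triamterene-equivalent signal.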

[18] = target: Glucocorticoid receptor (Homo sapiens) (UniProt P04150); assay: qHTS assay to identify small molecule agonists of the glucocorticoid receptor (GR) signaling pathway (AID 720691; active means well fitted activation curve with a large enough effect in the signal ratio in the repeat runs, not every such curve was filed as active; the % refers to the signal ratio; further: potency means the concentration at half of the fitted maximal effect)
Outline: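 A HeLa cervical cancer line expressing GR and a glucocorticoid response element-driven beta-lactamase gene is treated with compounds for 18 h; LiveBLAzer B/G FRET substrate is then applied and fluorescence read.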

[19] = target: Glucocorticoid receptor (Homo sapiens) (UniProt P04150); assay: qHTS assay to identify small molecule antagonists of the glucocorticoid receptor (GR) signaling pathway (AID 720692; active means well fitted inhibition curve with a large enough effect in the signal ratio in the repeat runs, not every such curve was filed as active; the % refers to the signal ratio)
Outline: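 GRE-bla HeLa line, dex-stimulated (5 nM final). Compound exposure 18 h, 37 C. Beta-lactamase FRET read after 2 h RT substrate.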

[20] = qHTS assay for small molecule agonists of the p53 signaling pathway (AID 651631; calls by dose curve; further: nearly all actives have a fitted effect of over 15% in size)
Outline: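 We treat p53RE-bla HCT-116 cells with compounds for 16 h at 37 °C, add LiveBLAzer B/G FRET substrate for 2 h at room temperature, and measure fluorescence intensity.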

Sequence of Glucocorticoid receptor (Homo sapiens) (P04150 whole entry, looked up): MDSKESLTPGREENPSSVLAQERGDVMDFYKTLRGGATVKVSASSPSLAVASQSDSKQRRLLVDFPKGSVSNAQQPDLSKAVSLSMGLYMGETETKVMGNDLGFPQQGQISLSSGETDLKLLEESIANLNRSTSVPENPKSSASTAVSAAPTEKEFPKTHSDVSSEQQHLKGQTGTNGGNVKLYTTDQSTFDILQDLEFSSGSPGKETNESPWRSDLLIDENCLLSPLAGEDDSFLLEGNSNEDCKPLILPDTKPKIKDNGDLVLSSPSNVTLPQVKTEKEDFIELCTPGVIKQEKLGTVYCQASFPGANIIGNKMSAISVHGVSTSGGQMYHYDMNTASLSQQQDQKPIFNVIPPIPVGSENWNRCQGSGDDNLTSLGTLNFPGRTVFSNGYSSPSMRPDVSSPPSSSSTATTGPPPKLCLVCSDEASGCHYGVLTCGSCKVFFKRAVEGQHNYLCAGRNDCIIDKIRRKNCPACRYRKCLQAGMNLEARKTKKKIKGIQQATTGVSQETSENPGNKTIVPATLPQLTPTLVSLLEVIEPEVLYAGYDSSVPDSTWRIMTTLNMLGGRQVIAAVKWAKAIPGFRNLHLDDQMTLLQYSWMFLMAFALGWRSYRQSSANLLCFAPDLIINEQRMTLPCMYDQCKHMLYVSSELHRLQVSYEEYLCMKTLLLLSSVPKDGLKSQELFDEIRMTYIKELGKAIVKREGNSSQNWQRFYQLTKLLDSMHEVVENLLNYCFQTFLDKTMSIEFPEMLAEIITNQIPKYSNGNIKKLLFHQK

| SMILES | Potency [1] | outcome [2] | Potency [3] | Potency [4] | Potency [5] | outcome [6] | outcome [7] | outcome [8] | outcome [9] | outcome [10] | outcome [11] | outcome [12] | outcome [13] | outcome [14] | outcome [15] | outcome [16] | outcome [17] | Potency [18] | Potency [19] | outcome [20] |
| --- | --- | --- | --- | --- | --- | --- | --- | --- | --- | --- | --- | --- | --- | --- | --- | --- | --- | --- | --- | --- |
| CCO[Si](CCC1CCC2OC2C1)(OCC)OCC (stereo unspecified) | inactive | inactive | inactive | inactive | inactive | inactive | inactive | inactive | inactive | inactive | inactive | inactive | inactive | inactive | inactive | inactive | inactive | inactive | inactive |  |
| CC(C)c1cc2c(cc1S(=O)(=O)O)[C@@]1(C)CCC[C@@](C)(C(=O)O)[C@@H]1CC2 | inactive |  | inactive | inactive | inactive | inactive | inactive | inactive | inactive | inactive | inactive | inactive | inactive | inactive | inactive | inactive | inactive |  |  | inactive |
| NCCCNCCSP(=O)(O)O | inactive | inactive | inactive | inactive | inactive | inactive | inactive | inactive | inactive | inactive | inactive | inactive | inactive | inactive | inactive | inactive | inactive | inactive |  |  |
| C[C@@H]1CCN(C(=O)[C@H](CCCN=C(N)N)NS(=O)(=O)c2cccc3c2NC[C@H](C)C3)[C@@H](C(=O)O)C1 | inactive |  | inactive | inactive |  | inactive | inactive | inactive | inactive | inactive | inactive | inactive | inactive | inactive | inactive | inactive | inactive |  |  | inactive |
| CCN(Cc1ccncc1)C(=O)C(CO)c1ccccc1 (stereo unspecified) |  | inactive | inactive | inactive | inactive | inactive | inactive | inactive | inactive | inactive |  | inactive | inactive | inactive |  | inactive | inactive | inactive |  | inactive |
| CCOC(=O)c1cccc(N)c1 | inactive |  |  | inactive | inactive | inactive | inactive | inactive | inactive | inactive | inactive | inactive | inactive | inactive | inactive | inactive | inactive |  |  | inactive |
| CCn1nc(C(=O)O)c(=O)c2cc3c(cc21)OCO3 | inactive | inactive |  | inactive |  |  | inactive | inactive | inactive | inactive | inactive | inactive | inactive | inactive | inactive | inactive | inactive | inactive | inactive | inactive |
| C[N+](C)(C)CC(O)CC(=O)[O-] (stereo unspecified) | inactive |  | inactive | inactive | inactive |  | inactive | inactive | inactive | inactive | inactive | inactive | inactive | inactive |  | inactive | inactive | inactive | inactive | inactive |
| COc1ccc2c(c1)c(CC(=O)OCC(=O)O)c(C)n2C(=O)c1ccc(Cl)cc1 | inactive |  | inactive | inactive |  | inactive | inactive | inactive | inactive | inactive |  | inactive | inactive | inactive | inactive | inactive | inactive | inactive |  | inactive |
| N[C@@H](C(=O)N[C@@H]1C(=O)N2C(C(=O)O)=C(Cl)CS[C@H]12)c1ccccc1 | inactive |  | inactive | inactive |  | inactive | inactive | inactive | inactive | inactive | inactive | inactive | inactive | inactive | inactive | inactive | inactive | inactive |  | inactive |
| N=c1nc(N2CCCCC2)cc(N)n1O | inactive |  | inactive | inactive | inactive | inactive | inactive | inactive | inactive | inactive | inactive | inactive | inactive | inactive |  | inactive | inactive | inactive | inactive | inactive |
| CC(C)=CCCC(C)CC(=O)O (stereo unspecified) | inactive | inactive | inactive | inactive | inactive | inactive | inactive | inactive | inactive | inactive | inactive | inactive | inactive | inactive | inactive | inactive | inactive | inactive |  |  |
| CC(=O)OCC(=O)[C@@]1(O)CCC2C3CCC4=CC(=O)CC[C@]4(C)C3[C@@H](O)C[C@@]21C (stereo partly specified) | inactive |  | inactive | inactive | inactive |  | inactive | inactive | inactive | inactive | inactive | inactive | inactive | inactive | inactive | inactive | inactive | 134 nM (active) |  | inactive |
| C1OCOCO1 | inactive |  | inactive | inactive | inactive | inactive | inactive | inactive | inactive | inactive | inactive | inactive | inactive | inactive | inactive | inactive | inactive | inactive | inactive | inactive |
